Assay outcomes as filed in PubChem BioAssay.
KB-3-1 tox: qHTS assay for MDR1-selective chemotherapeutics: Primary screen using the parental adenocarcinoma cell KB-3-1; 400,000 tested, 1.4% active; Potency, µM (doses to about 46.1 µM), actives largely listed as cytotoxic; KB-3-1 viability, CellTiter-Glo ATP luminescence, 72 h; AID 1347075, 2019; note: nearly all actives have a fitted effect of over 60% in size
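Here the drug-naive KB-3-1 line serves as comparator for MDR sub-line selectivity; cells received compound titrations, 72 h at 37 °C, then CellTiter-Glo readout.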
KB-V1 MDR tox: qHTS assay for MDR1-selective chemotherapeutics: Primary screen using the drug-selected MDR subline cells KB-V1; 400,000 tested, 3.4% active; AID 1347076, 2019; KB-V1 MDR cells viability, CellTiter-Glo, 72 h; Potency, µM (doses to about 46.1 µM), actives largely listed as cytotoxic; note: nearly all actives have a fitted effect of over 60% in size
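Cytotoxicity via CellTiter-Glo luminescence after 72 h compound exposure at 37 degrees C. Cells: drug-selected KB-V1 line, DMEM phenol-red free plus 10% FBS. Compounds tested at multiple concentrations; normalized data fitted to concentration-effect curves.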
ELG1 DNA repair: qHTS screen for small molecules that inhibit ELG1-dependent DNA repair in human embryonic kidney (HEK293T) cells expressing luciferase-tagged ELG1; HEK293T ELG1-luciferase reporter, luminescence, 16 h; DNA damage induced by 5-fluorouridine; Potency, µM (highest dose often 46.1 µM), usual class: inhibitors; 330,000 tested, 2.3% active; AID 504467, 2011; note: nearly all actives have a fitted effect of over 55% in size
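Cells (2,000 per well) received 5-fluorouridine plus test compound or DMSO and were incubated 16 hr at 37 °C, 5% CO2. Luciferase activity was read by luminescence 30 min after ONE-Glo addition; signal suppression marked inhibition of damage-induced ELG1 function.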
MCF10A rereplic: A quantitative high throughput screen for small molecules that induce DNA re-replication in MCF 10a normal breast cells. MCF 10A DNA re-replication, Hoechst nuclear intensity, 48 h. Potency, µM (doses to about 46.1 µM), usual class: activators. 350,000 tested, 2.9% active; note: nearly all actives have a fitted effect of over 50% in size
SW480 rerep: A quantitative high throughput screen for small molecules that induce DNA re-replication in SW480 colon adenocarcinoma cells; SW480 DNA re-replication, Hoechst DNA content imaging, 48 h; Potency, µM (doses to about 46.1 µM), usual class: activators; 340,000 tested, 1.8% active; AID 624297, 2012; note: nearly all actives have a fitted effect of over 55% in size
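Per well, 250 cells were exposed to pinned compound for 48 hr. Nuclear DNA was visualised with Hoechst (40 min, 37 C) and total object intensity recorded by fluorescence scanning.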
Numbers stand for hits; i = inactive; ? = inconclusive; nt = no result shown; [ ] = remark or other dose. Hits are enriched below; roughly 8.1% of the tested compounds scored in any of these assays. Calls come from the whole dose curve; as a rule, active = well fitted curve in the direction sought with a large enough effect; inconclusive = small, poorly fitted or top-dose-only effect, or another doubt; inactive = no such curve, though single readings can be large; an effect the other way counts as inactive or inconclusive.

SMILES	KB-3-1 tox	KB-V1 MDR tox	ELG1 DNA repair	MCF10A rereplic	SW480 rerep
Cn1c(C(=O)N2CCN(c3ccc([N+](=O)[O-])cc3)CC2)cc2c(=O)[nH]c3ccccc3c21	i	i	?	?	i
Cc1ccc(-c2ccc(C(=O)O)[nH]2)cc1	i	i	?	i	i
COc1ccc(CCNC(=O)c2cccnc2)cc1	i	i	i	16µM	?
Cc1ccc(NC(=O)CSc2nnc(-c3cccs3)n2Cc2ccco2)cc1	i	i	i	i	i
Cc1cccc(OCCCCc2c(C)n[nH]c2C)c1	i	i	i	?	?
Cc1noc(C)c1CSc1nc2ccccc2nc1NS(=O)(=O)c1ccc(Cl)cc1	?	?	13µM	2.6µM	i
COc1ccc(CCN(Cc2ccccn2)C(=S)Nc2ccc(C)cc2)cc1OC	?	23.1µM	i	i	i
CC1=CC(C)C2(COC(c3ccc[n+](C)c3)OC2)C(C)C1 (stereo unspecified)	?	i	6.5µM	?	i
COc1ccc(S(=O)(=O)Nc2ccc(N3CCOCC3)cc2)cc1	i	i	i	i	i
COc1ccc(C2C(C#N)=C(N)OC3=C2C(=O)CC(C)(C)C3)cc1OC (stereo unspecified)	i	i	i	i	i
CC(NC(=O)c1noc2c1CCCC2)c1ccccc1 (stereo unspecified)	i	16µM	i	i	i
CCOc1ccc(-c2cc3cc(OC)c(OC)cc3c(C)n2)cc1	i	i	?	i	i
CCOC(=O)[C@]12CCC=C1N(Cc1cccc3ccccc13)C(=O)[C@H](CC(=O)N1CCSCC1)C2	i	?	nt	nt	nt
CCn1c(SCC(=O)Nc2ccccc2N2CCOCC2)nnc1-c1ccccc1	i	18.4µM	i	i	i
CCOc1cc(CNc2ccc3c(c2)OCCO3)cc(Br)c1OC	1.6µM	2.1µM	i	1.6µM	7.3µM
COC(=O)c1c(N2C(=O)Nc3ccccc3N2O)sc(C)c1C	i	i	i	i	i
Cc1c(Cl)ccc2c(C(=O)NCCCn3nccc3C)cc(-c3ccccn3)nc12	i	?	18.3µM	?	i
CCc1nc2c(OCC(=O)C(C)(C)C)cccn2c1N(C)C(=O)c1cccs1	i	i	nt	nt	nt
COCCNC(=O)CN(CCc1ccccc1)S(=O)(=O)c1ccc(OC)cc1	i	18µM	i	i	i
CCOC(=O)CN1NC2(CCCCCC2)NC1=S	i	i	i	i	i
COc1ccccc1-c1oc2ccccc2c1-c1ccc2c(c1)OCO2	i	i	?	?	i
COc1ccc2ccccc2c1CN1CCN(C(=O)c2ccco2)CC1	i	?	21µM	i	i
CCCC(C(=O)NC1CCCC1)N(C(=O)Cn1nnc(-c2ccc(C)o2)n1)c1ccccc1F (stereo unspecified)	?	i	?	i	i
COc1ccc(Cn2c(C3CC3)nc3ccc(NC(=O)C4CC4)cc3c2=O)cc1	?	23.1µM	?	i	i
CC(=O)c1cccc(NC(=O)c2ccc(NC(=O)CCS(=O)(=O)c3cccs3)cc2)c1	i	i	?	i	i
SMILES	KB-3-1 tox	KB-V1 MDR tox	ELG1 DNA repair	MCF10A rereplic	SW480 rerep
CN1CCN(C(=S)NC(=O)c2ccc(S(=O)(=O)N3CCOCC3)cc2)CC1	i	i	i	i	i
O=C(CN1CCOCC1)Nc1nc2ccc(Cl)cc2s1	i	i	i	i	i
O=C(NCC(c1ccco1)N1CCN(c2ccc(F)cc2)CC1)C(=O)NC1CCCC1 (stereo unspecified)	i	i	i	i	i
O=C(N/N=C/c1ccc(Cl)cc1)c1cc2c(s1)-c1ccccc1CC2	21µM	?	i	?	?
C[C@H](NC(=O)c1[nH]cnc1C(=O)Nc1cccc(Cl)c1)c1ccccc1	i	i	i	i	i
CCn1c(=O)c(=O)[nH]c2cc(C(=O)NC3CCCc4ccccc43)ccc21 (stereo unspecified)	10µM	i	?	?	?
Cc1ccccc1COc1cccn2c(N(C)C(=O)CCC3CCCC3)c(C)nc12	i	i	nt	nt	nt
Cc1cc(C)c2cc(CN(CCO)C(=O)Nc3ccc(Cl)cc3)c(=O)[nH]c2c1	i	i	18µM	?	?
COc1ccc(NC(=O)c2ccccc2Oc2ccccc2)c(OC)c1	i	i	i	26µM	i
COc1ccc(-c2[nH]c(-c3ccc(C(=O)O)cc3)nc2-c2ccccc2)cc1	i	i	?	i	i
COc1ccc(NC(=O)CCn2nc(C)cc2C)cc1	i	i	i	i	i
CCN(CC)S(=O)(=O)c1ccc(C)c(NC(=O)/C=C/c2cccs2)c1	i	8.2µM	16.4µM	i	i
O=[N+]([O-])/C=C/c1cn(Cc2ccc(Cl)cc2)c2ccccc12	i	?	i	5.8µM	?
CC(=O)c1cccc(N(C(=O)c2ccccn2)C(C(=O)NC2CCCCC2)c2ccccc2)c1 (stereo unspecified)	i	i	i	i	i
Cc1cccc(C)c1Nc1c(-c2ccccn2)nc2c(C)cccn12	i	i	nt	nt	nt
Cc1cccc(COc2ccc(/C=N/NC(=O)c3nnn(-c4nonc4N)c3CN3CCCCC3)cc2)c1	i	?	?	16.4µM	i
COc1cc(NC(=S)N2CCN(c3ccccn3)CC2)c(OC)cc1Cl	i	18.4µM	i	i	i
O=C(c1ccc2c(=O)n(CCc3ccccc3)c(=O)[nH]c2c1)N1CCN(c2ccccc2)CC1	?	i	i	i	i
Oc1ccc(-c2csc(-c3cccnc3)n2)c(O)c1	5.8µM	?	?	?	?
COc1ccc(CNC(=O)COc2ccc(C(=O)c3ccc(F)cc3)cc2)cc1	?	?	i	1.2µM	?
CC(C)(C)c1csc(NC(=O)CCc2ccccc2)n1	i	i	?	?	?
Cc1ccc2oc(C(=O)NCc3ncc(C)[nH]3)c(C)c2c1	10µM	?	i	?	16µM
